Most compounds without a hit are left out; they make up all but 3.1% or so of the library.
KLK7 zymogen act: activates the human kallikrein-7 zymogen; P49862; purified proKLK7, EDANS-DABCYL substrate fluorescence; 100% is mature enzyme control, 0% vehicle; activation, % at 7 µM; 370,000 tested, 0.9% active; AID 652039;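 active means activation above the mean of all tested compounds plus 3 SD, computed per campaign excluding outliers beyond control limits, cut at about 13% in these data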
Neddylation inh: blocks human cullin neddylation. TR-FRET cullin neddylation, biochemical. calls only at 25 µM. 360,000 tested, 0.58% active. AID 651699; in the data active means inhibition above about 36%
Rin1-Abl PPI inh: blocks binding of human Rin1 to Abl. P00519+Q13671. TR-FRET Rin1/Abl binding, biochemical. inhibition, % at 7.35 µM. 360,000 tested, 0.4% active; in the data active means inhibition above about 5%, passing the limit was not always enough
MBD2 inh: blocks human MBD2 binding to methylated DNA. TR-FRET, MBD2 binding to methylated oligonucleotide. Q9UBB5. AID 686964. 370,000 tested, 0.31% active. inhibition, % at 4.4 µM; in the data active means inhibition above about 13%
LEDGF integ inh: blocks HIV-1 LEDGF/p75-dependent DNA integration | TR-FRET IN-LEDGF/p75 DNA integration, Eu/Cy5 | inhibition, % at 3.7 µM | 370,000 tested, 0.64% active | AID 743269;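 active means inhibition above the screen-wide mean plus 3 SD, cut at about 13% in these data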;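 further: signal is the Cy5 over europium emission ratio at 671 and 618 nm; 0% = plate median of compound wells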
UHRF1 binding: human UHRF1 methylated DNA binding inhibitors | UHRF1 binding to methylated oligo, TR-FRET | inhibition, % at 4.4 µM | 370,000 tested, 0.75% active; in the data active means inhibition above about 21%;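 further: UHRF1 SRA domain binding a hemimethylated CpG hairpin DNA probe; 0% = median of test compound wells and 100% = reference inhibitor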
Target sequence (Q96T88 whole entry, looked up, the tested form may be a part): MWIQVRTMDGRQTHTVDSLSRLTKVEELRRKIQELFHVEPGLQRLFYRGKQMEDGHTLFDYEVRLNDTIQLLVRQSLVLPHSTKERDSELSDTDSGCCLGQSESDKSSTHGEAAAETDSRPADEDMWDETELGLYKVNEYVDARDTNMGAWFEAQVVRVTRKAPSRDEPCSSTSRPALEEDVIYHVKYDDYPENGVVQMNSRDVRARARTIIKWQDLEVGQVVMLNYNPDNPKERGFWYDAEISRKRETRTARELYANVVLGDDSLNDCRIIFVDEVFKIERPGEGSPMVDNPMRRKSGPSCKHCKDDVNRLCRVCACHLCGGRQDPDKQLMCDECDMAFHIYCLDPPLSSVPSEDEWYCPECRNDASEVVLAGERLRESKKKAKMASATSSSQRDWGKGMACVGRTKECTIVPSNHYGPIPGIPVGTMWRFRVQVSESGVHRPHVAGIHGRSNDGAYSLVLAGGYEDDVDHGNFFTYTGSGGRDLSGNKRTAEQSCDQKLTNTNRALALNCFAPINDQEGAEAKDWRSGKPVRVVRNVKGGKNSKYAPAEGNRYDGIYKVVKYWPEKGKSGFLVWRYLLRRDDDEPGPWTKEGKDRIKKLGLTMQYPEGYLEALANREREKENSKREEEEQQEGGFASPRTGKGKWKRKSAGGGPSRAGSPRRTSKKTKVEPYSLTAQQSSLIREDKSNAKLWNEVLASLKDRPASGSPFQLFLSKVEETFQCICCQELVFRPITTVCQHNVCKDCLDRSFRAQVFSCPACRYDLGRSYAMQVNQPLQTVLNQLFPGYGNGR
Rin1-Abl confirm: Rin1-Abl interaction inhibition confirmation. inhibition, % at 7.35 µM. TR-FRET Rin1-Abl binding, purified proteins. shares compounds with Rin1-Abl PPI inh. 1,300 tested, 49% active
GFP quench: counter-screen for Rin1-Abl inhibitors: GFP fluorescence quenchers. inhibitors/quenchers counterscreen. inhibition, % at 6.75 µM. 1,300 tested, 8.5% active. shares compounds with Rin1-Abl PPI inh;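 further: ABL1-eGFP fusion protein alone without its partner RIN1-SBP; 0% = protein with vehicle and 100% = wells lacking protein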
GFP quench DR: counter-screen for Rin1-Abl inhibitors: GFP quenchers, dose response; AID 602182; shares compounds with Rin1-Abl PPI inh; IC50, µM; 230 tested, under 10 active; GFP fluorescence interference/quenching counterscreen; call rule not given here;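 further: ABL1-eGFP fusion protein alone without its RIN1 binding partner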
The depositor's hits bear a star; i = inactive; . = not tested or not shown. Unless noted, no stated cut-off is given here; in the data, active means inhibition above about 6.5%; inactive means the rest.

SMILES	KLK7 zymogen act	Neddylation inh	Rin1-Abl PPI inh	MBD2 inh	LEDGF integ inh	UHRF1 binding	Rin1-Abl confirm	GFP quench	others
FC(F)(F)c1cnc(NNC(=S)Nc2ccccc2Cl)c(Cl)c1	0	i	5.7*	-5	4	-9	-1	0
Cc1cc(C(=O)N/N=C2\CCCc3ccccc32)c(C)o1	1	i	11*	1	1	-1	-1	-2
CC(=O)Nc1ccc(NC(=O)CC(C)n2ccnc2)cc1 (stereo not drawn)	0	i	2	0	-1	-2	.	.
C[C@@H]1COc2cc(Br)ccc2S(=O)(=O)N1Cc1cn(Cc2ccc(C(F)(F)F)cc2)nn1	-1	.	.	-3	3	1	.	.
COc1ccc(S(=O)(=O)N2CCOCC2)cc1NC(=O)Cc1c(Cl)cccc1Cl	0	i	-5	-3	0	-2	.	.
O=c1cc(CO)oc(CN2CCCC2)c1O	0	i	27*	-1	1	-4	3	0
C=CCCC1CN(Cc2ccco2)S(=O)(=O)c2c(F)cccc2O1 (stereo not drawn)	0	i	0	-7	8	-1	.	.
CC1(c2ccc(OC(F)F)cc2)NC(=O)N(CC(=O)Nc2ccc(Cl)cc2F)C1=O (stereo not drawn)	0	i	2	5	-2	0	.	.
CCc1nc(SCC(=O)NCCc2ccc(OC)c(OC)c2)c2c(=O)n(C)c(=O)n(C)c2n1	0	i	10*	1	6	-2	16*	1
C/C(=N/Nc1ccc(C(=O)O)cc1)c1ccc(O)c(O)c1O	0	i	29*	-2	-4	-4	32*	8.4*
Cc1[nH]n(-c2ccccc2)c(=O)c1C(C[N+](=O)[O-])c1ccc(Br)cc1 (stereo not drawn)	0	i	34*	-2	-1	-5	0	0
CCNc1nc(N2CCCCC2)nc(-n2nnc(C(=O)OCC)c2C)n1	0	i	5.8*	-2	0	-2	2	1
CCOC(=O)CCCCC(=O)c1[nH]c(=O)[nH]c1C[n+]1ccc(C)cc1	-1	i	23*	-4	8	-3	30*	2	GFP quench DR=>68
CCC1CCCCN1C(=O)CSc1nc(N)cc(N)n1 (stereo not drawn)	0	i	-2	0	-4	-1	.	.
COc1ccc(CC(=O)OCC(=O)NCc2ccccc2Cl)cc1OC	0	i	10*	3	4	9	3	0
CCC(=O)Nc1ccc(-c2nnc(SCC(=O)Nc3nccs3)n2C)cc1	0	i	7.2*	7	-1	6	5	1
O=C1N(Cc2cccnc2)C[C@@H]2C[C@@H](c3ccc4nsnc4c3)N3CCC[C@@]123	0	i	16*	2	-4	2	16*	0
O=C(NCCO)c1cccc2c1C(=O)c1ccccc1-2	0	i	-4	2	2	0	.	.
CC(=O)Nc1cc(-c2ccccc2N(C)C)cn2c(-c3ccccc3)cnc12	1	i	-2	-4	0	-6	.	.
Cc1ccc(CNC(=O)Cc2ccc(-n3cccc3)cc2)cc1	0	i	-4	1	-1	-4	.	.
COc1cc(/C=N/c2oc(-c3ccccc3)cc2C#N)ccc1O	-1	i	-1	-8	-6	-2	.	.
O=C(NC1(O)C(=O)c2ccccc2C1=O)c1ccccc1	1	i	28*	-7	10	-1	29*	2	GFP quench DR=>68
O=C(Cn1nc(-c2ccccc2)c2ccccc2c1=O)NCCO	-1	i	0	-2	-1	0	.	.
CC(=O)C(C(C)=O)C1(O)C(=O)c2ccccc2C1=O	1	i	23*	-5	-3	-2	19*	0	GFP quench DR=>68
Cc1cc(C)n(-c2cc(Cl)cc(Cl)c2)c(=O)c1C#N	-1	i	8.3*	1	-1	0	-3	0
SMILES	KLK7 zymogen act	Neddylation inh	Rin1-Abl PPI inh	MBD2 inh	LEDGF integ inh	UHRF1 binding	Rin1-Abl confirm	GFP quench	others
Cc1cc(N/N=C/c2ccc(O)cc2O)nc(-n2nc(C)cc2C)n1	-2	i	12*	-9	3	-10	10*	-1
Cc1cccc(N(Cc2ccccc2)C(=O)Cc2ccc(S(=O)(=O)N3CCOCC3)s2)c1	0	i	14*	1	-5	2	26*	1	GFP quench DR=>68
CN1C[C@@H]2[C@@H]3C(=O)N(C)C(=O)[C@@H]3[C@](Cc3ccccc3)(C1=O)N2C(=O)c1ccc(Cl)cc1	-1	i	0	-1	-1	2	.	.
CN(Cc1ccc(F)cc1)C(=O)c1ccc(NS(=O)(=O)c2ccccc2)cc1	1	i	9.5*	4	1	-3	1	0
O=[N+]([O-])c1ccccc1-c1ccc(/C=N/n2cnnc2)o1	0	i	-3	-7	1	-1	.	.
COc1ccc(NC(=O)CCC(=O)Nc2cc(OC)c(NC(=O)c3cccs3)cc2OC)cc1	1	i	-1	1	-1	-1	.	.
CCN1C(=O)CC(n2c(C)nc3ccccc32)C1=O (stereo not drawn)	0	i	7.9*	0	1	2	-1	-1
C#CCOCCOCCOCCNc1nc(N2CCN(C(=O)CCCCCCCCCCNC(=O)Cn3cc(C[C@@H](C)O)nn3)CC2)nc(N2CCN(C(=O)CCCCCCCCCCNC(=O)[C@@H](CCSC)n3cc(CCO)nn3)CC2)n1	.	i	17*	.	.	.	16*	-1
O=C(CN1C(=O)CSc2ccc(S(=O)(=O)N3CCCCC3)cc21)NCc1cccnc1	0	i	6	12	2	4	.	.
COc1ccc(-c2ccc(SCC(=O)NCc3ccco3)nn2)cc1	0	i	-3	5	5	3	.	.
COCC(=O)Nc1ccc2c(c1)[C@@H]1C[C@H](CC(=O)NCc3cccc(F)c3)O[C@@H](CO)[C@@H]1O2	0	i	50*	-1	-1	1	0	1
CCN(CC)Cc1oc(CO)cc(=O)c1O	0	i	26*	3	1	4	11*	2
CC(=O)Nc1ccc(S(=O)(=O)NC2CC(=O)N(c3ccc4c(c3)OCCO4)C2)cc1 (stereo not drawn)	0	i	1	1	-2	-2	.	.
